AC50 and outcome data for 6 compounds are collected here from PubChem BioAssay (EPA / NIEHS).

Assay [1] deals with human Neonicotinoid receptor (NNR), CHRNA2 (gene 1135) (UniProt Q15822). Description: NVS_LGIC_hNNR_NBungSens: NovaScreen (NVS) Ligand-Gated Ion Channel Assay for human Neonicotinoid receptor (NNR) (AID 2283313). A digest of the protocol: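 Radioligand displacement on human neuroblastoma membranes, 2 h, filter-based scintillation counting. Primary screen in duplicate at 25 uM; chemicals passing threshold (e.g. 30% inhibition) run singleton concentration-response to 50 uM; loss of binding fitted versus DMSO.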

In assay [2] the target is rat Neonicotinoid receptor (NNR), Chrna7 (gene 25302) (UniProt Q05941). Nature of the assay: NVS_LGIC_rNNR_BungSens: NovaScreen (NVS) Ligand-Gated Ion Channel Assay for rat Neonicotinoid receptor (NNR) (AID 2283315). Put shortly: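 Radioligand displacement binding on rat cortical membranes, 2.5 h incubation, filtration and scintillation counting. Loss of specific binding fitted relative to DMSO.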

The target in assay [3] is rat Neurokinin-3 Receptor (NK3), Tacr3 (gene 24808) (UniProt P16177). Description: NVS_GPCR_rNK3: NovaScreen (NVS) G Protein-Coupled Receptor Assay for rat Neurokinin-3 Receptor (NK3) (AID 2283310). Put shortly: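 Rat cortical membranes; radioligand binding with filtration and scintillation counting, 2 h after dosing. Primary screen in duplicate at 25 uM, then concentration-response up to 50 uM; loss of binding signal relative to DMSO.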

For assay [4], the target named is rat Somatostatin Receptor (SST), Sstr1 (gene 25033) (UniProt P28646). Nature of the assay: NVS_GPCR_rSST: NovaScreen (NVS) G Protein-Coupled Receptor Assay for rat Somatostatin Receptor (SST) (AID 2283314). A digest of the protocol:
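Rat forebrain membranes; radioligand displacement read by filter-based scintillation counting 1 h after dosing. Primary screen in duplicate at 25 uM. Actives (e.g., 30% inhibition) were rerun as concentration-response to 50 uM max and fitted against DMSO.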

Assay [5] addresses Voltage-dependent N-type calcium channel subunit alpha-1B (Rattus norvegicus) (UniProt Q02294). Nature of the assay: NVS_IC_rCaChN: NovaScreen (NVS) Ion Channel Assay for rat Calcium Channel, Type N (CaChN) (AID 2283317).
For assay [6], the target named is rat Opioid Receptor, Non-selective Binding, Oprm1 (gene 25601) (UniProt P33535). Nature of the assay: NVS_GPCR_rOpiate_NonSelective: NovaScreen (NVS) G Protein-Coupled Receptor Assay for rat Opioid Receptor, Non-selective Binding (AID 2283318). A digest of the protocol:
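Rat forebrain membranes, cell-free radioligand binding with filter-based scintillation counting, read 1.5 h after dosing. Primary screen in duplicate at 25 uM; actives retested in concentration series. Loss of signal versus DMSO baseline scored.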

Assay [7] concerns the target rat Neurokinin-1 Receptor (NK1), Tacr1 (gene 24807) (UniProt P14600). Nature of the assay: NVS_GPCR_rNK1: NovaScreen (NVS) G Protein-Coupled Receptor Assay for rat Neurokinin-1 Receptor (NK1) (AID 2283309). Put shortly: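 Rat submaxillary gland membranes; radioligand displacement read by filter-based scintillation counting after 1 h. Primary screen in duplicate at 25 uM; actives retested in concentration series; loss of binding fitted versus DMSO.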

In assay [8] the target is rat Opioid Receptor, Non-selective Sodium (Na+) Binding, Oprm1 (gene 25601) (UniProt P33535). Description: NVS_GPCR_rOpiate_NonSelectiveNa: NovaScreen (NVS) G Protein-Coupled Receptor Assay for rat Opioid Receptor, Non-selective Sodium (Na+) Binding (AID 2283311). Put shortly:
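Rat forebrain membranes, radioligand displacement with filter scintillation counting, 1.5 h incubation. Screened in duplicate at 25 µM; hits then run in concentration-response up to 50 µM; loss of binding fitted versus DMSO.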

In assay [9] the target is rat Vasopressin 1 Receptor (V1), Avpr1a (gene 25107) (UniProt P30560). Nature of the assay: NVS_GPCR_rV1: NovaScreen (NVS) G Protein-Coupled Receptor Assay for rat Vasopressin 1 Receptor (V1) (AID 2283316). A digest of the protocol: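 Radioligand binding on rat liver membranes, 1.5 h incubation, filter-based scintillation counting. Single 25 uM screen in duplicate; chemicals meeting threshold (e.g. 30% inhibition) run in concentration-response up to 50 uM.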

Records with an inconclusive call do not appear. More than one record can exist for a structure, and the calls need not agree. Calls of active or inactive are those of the source. The calls were made as follows: active = hit-call score of the fitted dose curve at least 0.9, where 1 is the maximum; inconclusive = response in the unintended direction; inactive = score below 0.9.

Chain of rat Neurokinin-1 Receptor (NK1), Tacr1 (gene 24807) (P14600 whole entry, looked up): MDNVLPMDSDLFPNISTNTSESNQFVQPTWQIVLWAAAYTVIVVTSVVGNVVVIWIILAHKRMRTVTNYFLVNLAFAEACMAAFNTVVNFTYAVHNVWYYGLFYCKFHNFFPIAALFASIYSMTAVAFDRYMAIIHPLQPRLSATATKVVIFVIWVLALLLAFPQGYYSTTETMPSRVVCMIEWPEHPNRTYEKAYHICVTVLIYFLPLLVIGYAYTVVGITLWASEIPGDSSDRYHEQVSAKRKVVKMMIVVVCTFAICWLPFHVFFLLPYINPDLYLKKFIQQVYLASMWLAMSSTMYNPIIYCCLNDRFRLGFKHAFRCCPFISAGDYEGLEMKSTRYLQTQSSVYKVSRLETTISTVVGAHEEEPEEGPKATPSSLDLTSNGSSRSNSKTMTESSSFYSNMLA
Chain of rat Opioid Receptor, Non-selective Binding, Oprm1 (gene 25601) (P33535 whole entry, looked up): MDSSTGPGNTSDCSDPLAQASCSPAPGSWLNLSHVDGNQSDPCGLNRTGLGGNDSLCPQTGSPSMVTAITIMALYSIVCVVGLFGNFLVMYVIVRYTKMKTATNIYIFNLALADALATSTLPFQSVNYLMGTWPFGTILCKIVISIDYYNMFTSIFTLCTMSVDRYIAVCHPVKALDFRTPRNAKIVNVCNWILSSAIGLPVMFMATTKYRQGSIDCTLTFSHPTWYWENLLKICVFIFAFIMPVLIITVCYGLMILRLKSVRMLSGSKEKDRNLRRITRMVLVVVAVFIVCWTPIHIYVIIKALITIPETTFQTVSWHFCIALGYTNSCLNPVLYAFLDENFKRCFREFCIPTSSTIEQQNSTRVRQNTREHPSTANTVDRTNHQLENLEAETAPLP
Chain of rat Neonicotinoid receptor (NNR), Chrna7 (gene 25302) (Q05941 whole entry, looked up): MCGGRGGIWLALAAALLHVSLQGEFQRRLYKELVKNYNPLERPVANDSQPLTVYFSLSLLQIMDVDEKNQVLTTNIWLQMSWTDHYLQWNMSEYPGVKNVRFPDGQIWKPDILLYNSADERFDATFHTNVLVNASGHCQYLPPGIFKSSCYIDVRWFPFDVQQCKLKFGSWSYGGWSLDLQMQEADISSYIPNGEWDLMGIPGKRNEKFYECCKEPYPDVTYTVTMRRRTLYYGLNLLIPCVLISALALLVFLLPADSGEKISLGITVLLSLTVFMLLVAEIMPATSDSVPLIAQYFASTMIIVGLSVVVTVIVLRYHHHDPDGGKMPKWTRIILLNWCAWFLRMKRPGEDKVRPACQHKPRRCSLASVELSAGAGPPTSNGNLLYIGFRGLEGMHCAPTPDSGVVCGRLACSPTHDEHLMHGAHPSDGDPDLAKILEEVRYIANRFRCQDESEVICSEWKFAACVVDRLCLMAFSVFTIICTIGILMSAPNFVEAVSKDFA
Chain of rat Opioid Receptor, Non-selective Sodium (Na+) Binding, Oprm1 (gene 25601) (P33535 whole entry, looked up): as the sequence (P33535 whole entry, looked up) above
Chain of rat Neurokinin-3 Receptor (NK3), Tacr3 (gene 24808) (P16177 whole entry, looked up): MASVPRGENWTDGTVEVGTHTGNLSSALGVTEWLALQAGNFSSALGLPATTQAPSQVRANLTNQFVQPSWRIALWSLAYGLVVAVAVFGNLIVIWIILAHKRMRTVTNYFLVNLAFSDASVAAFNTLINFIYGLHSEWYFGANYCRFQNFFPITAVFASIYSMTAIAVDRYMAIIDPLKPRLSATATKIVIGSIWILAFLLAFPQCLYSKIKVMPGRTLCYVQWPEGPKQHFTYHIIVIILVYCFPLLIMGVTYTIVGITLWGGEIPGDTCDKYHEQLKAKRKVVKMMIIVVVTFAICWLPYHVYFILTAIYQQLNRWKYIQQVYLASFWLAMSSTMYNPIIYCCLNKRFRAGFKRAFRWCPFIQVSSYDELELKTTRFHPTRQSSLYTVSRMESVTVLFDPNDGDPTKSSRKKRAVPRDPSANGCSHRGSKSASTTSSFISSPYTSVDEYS
Chain of human Neonicotinoid receptor (NNR), CHRNA2 (gene 1135) (Q15822 whole entry, looked up): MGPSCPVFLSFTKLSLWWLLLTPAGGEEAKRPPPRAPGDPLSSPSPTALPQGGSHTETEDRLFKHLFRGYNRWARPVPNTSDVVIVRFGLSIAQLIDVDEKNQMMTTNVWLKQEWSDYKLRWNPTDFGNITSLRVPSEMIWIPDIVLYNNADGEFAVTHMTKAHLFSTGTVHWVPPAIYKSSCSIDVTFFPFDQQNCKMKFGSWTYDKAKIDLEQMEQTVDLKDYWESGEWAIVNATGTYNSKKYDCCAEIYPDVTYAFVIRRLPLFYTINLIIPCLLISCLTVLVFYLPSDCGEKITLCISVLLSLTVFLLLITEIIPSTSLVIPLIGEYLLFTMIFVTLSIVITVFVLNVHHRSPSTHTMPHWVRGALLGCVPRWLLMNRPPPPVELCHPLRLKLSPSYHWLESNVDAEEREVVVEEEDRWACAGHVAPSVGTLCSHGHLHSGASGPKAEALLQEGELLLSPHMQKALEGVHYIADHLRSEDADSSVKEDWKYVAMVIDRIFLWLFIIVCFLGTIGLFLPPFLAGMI
Chain of rat Somatostatin Receptor (SST), Sstr1 (gene 25033) (P28646 whole entry, looked up): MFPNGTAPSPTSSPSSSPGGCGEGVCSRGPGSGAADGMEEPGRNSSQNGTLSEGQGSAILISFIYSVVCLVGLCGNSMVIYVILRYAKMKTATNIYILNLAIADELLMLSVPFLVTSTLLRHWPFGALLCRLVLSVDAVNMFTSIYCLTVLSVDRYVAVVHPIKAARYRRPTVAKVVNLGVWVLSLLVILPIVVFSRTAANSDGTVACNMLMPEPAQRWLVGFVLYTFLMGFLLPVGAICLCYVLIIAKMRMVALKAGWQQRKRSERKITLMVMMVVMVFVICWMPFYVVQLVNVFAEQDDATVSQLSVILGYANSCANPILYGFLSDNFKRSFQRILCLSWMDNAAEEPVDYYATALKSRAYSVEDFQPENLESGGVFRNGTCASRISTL
Chain of rat Vasopressin 1 Receptor (V1), Avpr1a (gene 25107) (P30560 whole entry, looked up): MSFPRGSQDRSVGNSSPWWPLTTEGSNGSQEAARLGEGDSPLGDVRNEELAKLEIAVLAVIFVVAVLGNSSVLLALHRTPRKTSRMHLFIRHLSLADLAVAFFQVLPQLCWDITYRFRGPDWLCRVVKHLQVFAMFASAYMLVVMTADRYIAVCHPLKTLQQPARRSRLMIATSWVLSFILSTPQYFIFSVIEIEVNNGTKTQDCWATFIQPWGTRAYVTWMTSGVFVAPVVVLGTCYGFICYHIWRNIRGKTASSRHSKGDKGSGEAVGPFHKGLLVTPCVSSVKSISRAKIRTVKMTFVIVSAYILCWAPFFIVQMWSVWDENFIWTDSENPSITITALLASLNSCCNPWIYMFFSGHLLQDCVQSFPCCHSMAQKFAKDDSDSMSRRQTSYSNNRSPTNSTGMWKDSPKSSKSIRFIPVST

Usually AC50 stands for the concentration giving half of the maximal activity seen. In the case of `Cc1ccc(-c2c(Cl)nc(C#N)n2S(=O)(=O)N(C)C)cc1`, the AC50 in assay [1] was 1.21 µM (active); in [2] it was 8.72 µM (active).
In the case of `C=CCC1=C(C)C(OC(=O)C2C(C=C(C)C)C2(C)C)CC1=O` (stereo not drawn), the outcome in assay [3] was inactive.
Consider `CNC(=O)ON=CC(C)(C)SC`, for which, in [2], the compound was called inactive.
As for `CCOC(=O)CC(SP(=S)(OC)OC)C(=O)OCC` (stereo not drawn), in assay [4], the outcome was inactive.
With `CCCCOC(=O)c1ccccc1C(=O)OCCCC`, the outcome in [5] and in [6] was inactive.
As for `CO/C=C(/C(=O)OC)c1ccccc1Oc1cc(Oc2ccccc2C#N)ncn1`, the compound was called inactive in [7], in [8] and in assay [6]. Besides, the AC50 in assay [8] is 12.6 µM (active); in [9], 26.4 µM (active); in [6], 6.66 µM (active).
